Screening data deposited in PubChem by The Scripps Research Institute Molecular Screening Center.
Shown are actives, neighbours in structure and some others; about 3.5% of the full set was active somewhere.
TEAD-YAP inh: TEAD-YAP interaction inhibition | AID 1259422 | HEK-TIYL cells, TEAD-Gal4/YAP UAS-luciferase luminescence | inhibition, % at 9.12 µM | 640,000 compounds, 1.4% hits; in the data active = inhibition above about 32%;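 note: 0% = median of test compound wells and 100% = reference inhibitor wells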
FBW7 act: human FBW7 E3 ligase activation, primary screen. Q969H0. AlphaScreen FBW7–phospho-cyclin E peptide binding, activator screen. normalized activity (activation), % at 26.1 µM. 650,000 compounds, 0.13% hits; in the data active = normalized activity above about 1.9%;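 note: purified mutant Fbw7 with reduced substrate affinity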
Target sequence (Q969H0 whole entry, looked up): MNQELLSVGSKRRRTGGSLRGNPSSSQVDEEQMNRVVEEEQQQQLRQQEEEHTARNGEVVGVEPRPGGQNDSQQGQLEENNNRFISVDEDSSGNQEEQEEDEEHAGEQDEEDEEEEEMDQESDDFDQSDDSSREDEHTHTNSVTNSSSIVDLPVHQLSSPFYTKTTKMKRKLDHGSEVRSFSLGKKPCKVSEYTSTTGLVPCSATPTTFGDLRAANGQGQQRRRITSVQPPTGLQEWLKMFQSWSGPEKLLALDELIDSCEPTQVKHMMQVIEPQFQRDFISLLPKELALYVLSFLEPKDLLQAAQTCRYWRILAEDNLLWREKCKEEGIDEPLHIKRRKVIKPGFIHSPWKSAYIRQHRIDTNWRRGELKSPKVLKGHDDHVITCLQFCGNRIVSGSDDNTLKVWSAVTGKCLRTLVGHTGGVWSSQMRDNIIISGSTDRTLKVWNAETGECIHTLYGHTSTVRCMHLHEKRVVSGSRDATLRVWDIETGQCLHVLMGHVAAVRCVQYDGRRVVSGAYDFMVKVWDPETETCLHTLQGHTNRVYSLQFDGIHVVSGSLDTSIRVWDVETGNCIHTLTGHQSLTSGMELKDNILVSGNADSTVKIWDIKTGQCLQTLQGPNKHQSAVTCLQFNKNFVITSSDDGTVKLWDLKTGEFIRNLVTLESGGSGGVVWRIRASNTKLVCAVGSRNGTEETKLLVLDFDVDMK
GPR151 activ: human GPR151 activation | Q8TDV0 | PathHunter beta-arrestin GPR151 cells, luminescence | activation, % at 11.2 µM | 650,000 compounds, 1% hits; in the data active = activation above about 4.9%;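 note: 0% = median of compound wells and 100% = cells with positive control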
MITF inh: blocks human microphthalmia-associated transcription factor; inhibition, % at 2.6 µM; 650,000 compounds, 0.91% hits; AlphaScreen MITF homodimerization, bead proximity signal; O75030; in the data active = inhibition above about 50%;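 note: 0% = vehicle wells with protein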
Starred values were filed as active, the others as inactive.

Screening CCc1cc2c(SCC(=O)c3ccccc3)ncnc2s1 returned TEAD-YAP inh -45, FBW7 act 0, GPR151 activ -1 and MITF inh 6.
CCN(CC)C(=O)CN(c1cc(C)cc(C)c1)S(=O)(=O)c1ccccc1 was read as TEAD-YAP inh 4, FBW7 act 0, GPR151 activ 0 and MITF inh 4.
`CN(C)c1nc2cc(F)ccc2cc1CN(Cc1ccco1)C(=O)C1CCC1` gave TEAD-YAP inh -1, FBW7 act 0, GPR151 activ -1 and MITF inh -5.
Screening COc1ccccc1C1CC(=O)Nc2cc(C)c(C)cc21 (configuration not stated) returned TEAD-YAP inh 57*, FBW7 act 0, GPR151 activ 2 and MITF inh 14.
`CC1CCc2nc(NC(=O)CSc3nc4ccccc4o3)sc2C1` (configuration not stated) gave TEAD-YAP inh 67*, FBW7 act 0, GPR151 activ 2 and MITF inh 1.
Screening Cc1cc(C)c(C#N)c(SCC(=O)Nc2ccccc2C(=O)O)n1 returned TEAD-YAP inh 8, FBW7 act 1, GPR151 activ 2 and MITF inh 10.
CCN(CC)CCOC(=O)c1c(C)nc2n(C)c3ccccc3n12 was read as TEAD-YAP inh 15, FBW7 act 1, GPR151 activ 0 and MITF inh 8.
For O=[N+]([O-])c1cc(-c2nc(-c3ccccc3)c(-c3ccc(Oc4ccccc4)cc3)[nH]2)ccc1Br the results were TEAD-YAP inh 1, FBW7 act 0, GPR151 activ 2 and MITF inh -5.
`O=C(Cn1ccc2ccccc21)N1CCC(Cn2cnc3ccccc32)CC1` gave TEAD-YAP inh -8, FBW7 act 0, GPR151 activ 0 and MITF inh -1.
For Cc1ccc(C(=O)c2cc([N+](=O)[O-])ccc2N2CCOCC2)cc1C the results were TEAD-YAP inh 42*, FBW7 act 0, GPR151 activ 0 and MITF inh 0.
For C(=N\Nc1nnnn1-c1cccc2ccccc12)/c1ccncc1 the results were TEAD-YAP inh 1, FBW7 act 0, GPR151 activ 1 and MITF inh -2.
CC(C)Oc1ccc(C(=O)Nc2nccs2)cc1 was read as TEAD-YAP inh 52*, FBW7 act 0, GPR151 activ -5 and MITF inh 13.
Cc1cc(OC(=O)C(C)C)cc2c1C(=O)/C(=C/c1cccnc1)O2 was read as TEAD-YAP inh 63*, FBW7 act 0, GPR151 activ -8 and MITF inh -4.
Screening COc1ccccc1/C=C/C(=O)c1c(C)cc(C)[nH]c1=O returned TEAD-YAP inh 37*, FBW7 act 0, GPR151 activ -1 and MITF inh -2.
`FC(F)(F)c1cccc(Nc2nc3nonc3nc2Nc2ccc(Cl)cc2)c1` gave TEAD-YAP inh 82*, FBW7 act 0, GPR151 activ 2 and MITF inh 0.
COc1ccc(N2C(=O)CSC2c2cccc([N+](=O)[O-])c2)c(OC)c1 (configuration not stated) was read as TEAD-YAP inh 46*, FBW7 act 0, GPR151 activ -1 and MITF inh -4.
`COCCNC(=O)CNC(=S)N(Cc1ccc(F)cc1)C1CCCCC1` gave TEAD-YAP inh -1, FBW7 act 1, GPR151 activ -1 and MITF inh -1.
`COc1cc(CN2CCCC2)c([N+](=O)[O-])cc1OC` gave TEAD-YAP inh -6, FBW7 act 0, GPR151 activ 0 and MITF inh -4.
Screening COc1ccc2c(c1)C(=O)N(c1ccccc1)C(=O)C2(C)C returned TEAD-YAP inh -5, FBW7 act 1, GPR151 activ -3 and MITF inh 14.
For COc1ccc(Cc2noc(-c3ccc([N+](=O)[O-])cc3)n2)cc1 the results were TEAD-YAP inh 11, FBW7 act 0, GPR151 activ 0 and MITF inh 11.
CN(Cc1cc(Cl)c2cccnc2c1O)C1CCCCC1 was read as TEAD-YAP inh 83*, FBW7 act -1, GPR151 activ 3 and MITF inh 37.
Screening CC(NC(=O)c1cc(S(=O)(=O)N2CCc3ccccc32)cn1C)c1ccccc1 (configuration not stated) returned TEAD-YAP inh -11, FBW7 act 0, GPR151 activ 2 and MITF inh -13.
CC(C)N1CCN(c2ncn(-c3ccc(Nc4ncc5ccc(-c6cnn(C)c6)c(Cl)c5n4)cc3)n2)CC1 was read as TEAD-YAP inh 90*, FBW7 act 0, GPR151 activ -1 and MITF inh -9.
CCOC(=O)c1c(N)sc(C(=O)Nc2ccc(C)c(Cl)c2)c1C was read as TEAD-YAP inh 35*, FBW7 act 0, GPR151 activ -4 and MITF inh 3.
`COc1cc(OC)cc(C(=O)NCc2ccc(C(C)(C)C)cc2)c1` gave TEAD-YAP inh 43*, FBW7 act 0, GPR151 activ 0 and MITF inh 12.
`Cc1noc(/C=C/c2ccccc2F)c1S(=O)(=O)N1CCC(C(=O)N2CCCC2)CC1` gave TEAD-YAP inh 4, FBW7 act 0, GPR151 activ 0 and MITF inh 21.
For COc1cccc(/C=N/NC(=O)C(=O)Nc2ccccc2OC(F)(F)C(F)F)c1O the results were TEAD-YAP inh 65*, FBW7 act 0, GPR151 activ 4 and MITF inh 0.
Cc1cc(Nc2ccc3c(c2)OCCO3)nc(-n2nc(C)cc2C)n1 was read as TEAD-YAP inh 87*, FBW7 act 0, GPR151 activ -1 and MITF inh 5.
CCC(C)(C)c1ccc(OCCCC[n+]2cccc(C)c2)c(C(C)(C)CC)c1 was read as TEAD-YAP inh 85*, FBW7 act 0, GPR151 activ 2 and MITF inh -22.
NC(=O)c1ccc(-c2nc(Nc3ccccc3)c3ncn(Cc4ccc(C(F)(F)F)cc4)c3n2)cc1 was read as TEAD-YAP inh -12, FBW7 act 0, GPR151 activ 2 and MITF inh 18.
Cc1ccc(N/C=C/C(=O)c2cccs2)cc1 was read as TEAD-YAP inh 81*, FBW7 act 0, GPR151 activ 1 and MITF inh 37.
For COc1cc(Nc2cc(N3CCC(C)CC3)c3noc4c3c2C(=O)c2ccccc2-4)cc(OC)c1OC the results were TEAD-YAP inh 43*, FBW7 act 0, GPR151 activ 3 and MITF inh 39.
Screening c1ccc(CCSc2nnnn2-c2ccccc2)cc1 returned TEAD-YAP inh -47, FBW7 act 0, GPR151 activ 0 and MITF inh 1.
For O=C(CCl)NC(C1CCCCC1=O)C(Cl)(Cl)Cl (configuration not stated) the results were TEAD-YAP inh 42*, FBW7 act 0, GPR151 activ 0 and MITF inh -17.
